Shown are actives, neighbours in structure and some others; about 7.4% of the full set was active somewhere.
SMN2 splice enh = enhancers of SMN2 splice variant expression | HEK293 SMN2-luciferase splicing reporter, luminescence, 30-36 h | hit rate 2.8% among 210,000 | AID 1458 | Potency, µM (series often up to 46.1 µM), inactives show at the highest dose activity change, positive = activation, hits mostly activators; note: % of control where 0% means no effect; nearly all actives have a fitted effect of over 55% in size
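HEK293 cells carry an SMN2 minigene-luciferase reporter in which exon 7 inclusion puts luciferase in frame. Cells were seeded at 2000 cells/well, attached for 10-12 hours, then exposed to compounds for 30-36 hours at 37C before ONE-Glo luminescence.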
NPC1 promoter act = activators of NPC1 promoter. Huh7 NPC1 promoter luciferase reporter, 24 h. Potency, µM (top dose mostly 9.22 µM), for the others: top-dose activation, most hits filed as activators. hit rate 2.4% among 320,000. AID 485313; note: % of control where 0% means no effect; nearly all actives have a fitted effect of over 60% in size
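Huh7 cells stably carrying NPC1 promoter–luciferase, plated in Opti-MEM with 10% FBS for 2 h, were exposed to compound in DMSO for 24 h at 37 °C; luciferase reagent was added for 10 min and luminescence read.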
FLuc counter = firefly luciferase modulation, counter-screen for miR-21 project | purified FLuc, Km substrates, luminescence inhibition | Potency, µM (doses to about 57.5 µM), for the others: top-dose activity change, negative = inhibition, most hits filed as inhibitors | hit rate 6.9% among 360,000;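 note: plate controls were vehicle for no effect and reference inhibitor for full effect; nearly all actives have a fitted effect of over 55% in size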
Target sequence (P08659 whole entry, looked up): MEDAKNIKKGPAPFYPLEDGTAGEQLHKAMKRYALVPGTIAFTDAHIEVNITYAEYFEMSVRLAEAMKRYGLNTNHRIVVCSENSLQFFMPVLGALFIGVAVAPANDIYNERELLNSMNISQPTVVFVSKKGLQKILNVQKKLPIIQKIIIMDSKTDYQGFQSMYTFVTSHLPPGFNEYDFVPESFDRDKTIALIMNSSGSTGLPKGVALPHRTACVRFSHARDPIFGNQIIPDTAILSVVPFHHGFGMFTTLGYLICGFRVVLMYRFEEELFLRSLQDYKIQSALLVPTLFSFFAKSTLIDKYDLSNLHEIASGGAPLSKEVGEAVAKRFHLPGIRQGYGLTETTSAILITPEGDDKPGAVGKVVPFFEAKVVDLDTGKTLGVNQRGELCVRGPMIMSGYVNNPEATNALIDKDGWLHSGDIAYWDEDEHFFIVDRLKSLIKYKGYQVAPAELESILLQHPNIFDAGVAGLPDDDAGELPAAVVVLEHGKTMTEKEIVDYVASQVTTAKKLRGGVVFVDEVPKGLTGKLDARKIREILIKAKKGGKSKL
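Purified P. pyralis luciferase (10nM final) with 10uM D-luciferin and 10uM ATP (Km levels) in 50mM Tris acetate pH 7.5, 10mM Mg acetate, 0.01% Tween-20, 0.05% BSA; qHTS 6-point titration, ~60 µM downward; luminescence read.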
ELG1 genotox = inducers of genotoxicity in HEK293T ELG1-luciferase cells; HEK293T ELG1-luciferase reporter, luminescence, 16 h; hit rate 1.3% among 330,000; Potency, µM (doses to about 46 µM), for inactives: at the top dose activity change, positive = activation, actives largely listed as activators; AID 504466; note: % of control where 0% means no effect; nearly all actives have a fitted effect of over 60% in size
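Cells (2,000/well) expressing the ELG1-luciferase fusion are dosed by pin tool and kept 16 hr at 37 °C, 5% CO2. Signal comes from ONE-Glo luciferase reagent after 30 min at room temperature.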
Rab9 prom act = activates the Rab9 promoter; Huh7 Rab9 promoter-luciferase reporter, luminescence, 24 h; Potency, µM (doses to about 9.22 µM), for the others: top-dose activation, negative = inhibition, usual class: activators; hit rate 2.8% among 320,000; note: % of control where 0% means no effect; nearly all actives have a fitted effect of over 60% in size
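Huh7 reporter line, Rab9 promoter upstream of luciferase. Compound exposure 24 h at 37 °C in reduced-serum medium with 10% FBS. Read-out: luminescence.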
Starred values were filed as active, the others as inactive; ? = inconclusive; . = no result shown; [ ] = remark or other dose. Calls come from the whole dose curve; as a rule, active = well fitted curve in the direction sought with a large enough effect; inconclusive = small, poorly fitted or top-dose-only effect, or another doubt; inactive = no such curve, though single readings can be large; an effect the other way counts as inactive or inconclusive. Potency is the fitted concentration of half-maximal effect.

SMILES | SMN2 splice enh | NPC1 promoter act | FLuc counter | ELG1 genotox | Rab9 prom act
Cn1c(SCC(=O)c2ccc(O)cc2O)nnc1-c1ccccc1 | . | -1% | -3% | 8% | -1%
Cc1ccc(NC(=O)COC(=O)C2CC2(Cl)Cl)cc1C (centres undefined) | -8% | 1% | 8.5µM* | 3% | -1%
COC(=O)c1oc2ccc(OC)cc2c1N | ? | 13% | 21µM* | 12% | 29%
Cc1nn(-c2nc3ccccc3[nH]2)c(=O)c2ccccc12 | -98% | ? | 0.076µM* | ? | 0.1µM*
Cc1cc(C(=O)NNC(=S)NCC(C)C)no1 | -11% | 1% | 0% | -4% | 1%
O=C(O)c1ccc(N/N=C/c2cc3cc4c(cc3nc2Cl)OCCO4)cc1 | . | 0.28µM* | 0.024µM* | 1.2µM* | 0.1µM*
O=C(c1cc(-c2ccc(Cl)cc2)nc2ccccc12)N1CCOCC1 | . | 1% | 19µM* | -13% | 6%
CC(=O)CSc1nc2ccc(Nc3nc(N4CCOCC4)nc(N4CCOCC4)n3)cc2s1 | 25µM* | 0% | 0% | -8% | -7%
O=C(O)c1ccccc1C(=O)Nc1ccc(Oc2ccc3ccccc3c2)cc1 | . | -3% | 27µM* | 3% | -3%
CCOc1ccc2nc(N3CCCC(C(=O)Nc4ccc(Br)c(C)c4)C3)sc2c1 (centres undefined) | 24% | . | 6µM* | . | .
Cc1ccc(C(=O)O/N=C(\N)c2ccc(Br)cc2)cc1 | 10% | 28% | 2.4µM* | 13µM* | 29%
Cc1ccc(-c2noc(-c3ccccc3Br)n2)cc1 | 13µM* | 0.79µM* | 0.67µM* | ? | 2.8µM*
CCOc1ccc(/C=C/C(=O)CCC(=O)O)cc1 | . | ? | 1.1µM* | ? | 0.71µM*
Cc1cc(C)c(C)c(S(=O)(=O)N2CCC(C(=O)NC3=NCCS3)CC2)c1C | . | 1% | . | 2% | -6%
Cc1ccc(NC(=O)c2ccc3c(c2)OCCO3)cc1S(=O)(=O)Nc1cccc(Cl)c1 | . | 13% | 17µM* | -4% | 16%
O=c1c2ccccc2ncn1C1CCCCC1 | -1% | . | -8% | . | .
CCCc1cnc(N2CCN(C(=S)NC)CC2)nc1 | . | ? | 17µM* | 23µM* | 4.5µM*
Oc1ccccc1/C=N/NC(=S)NCCc1ccccc1 | . | 29% | 27µM* | -3% | 27%
CC(C)(C)OC(=O)NN1CC(=O)N2[C@@H](Cc3c([nH]c4ccccc34)C2(C)C)C1=O | . | 3% | 1% | -7% | 4%
CC(C)NC(=NCc1ccc(Cl)cc1Cl)Nc1ccccc1 | . | -4% | -1% | -20% | 0%
O=[N+]([O-])c1cc(/C=N/O)ccc1Oc1ccccc1Cl | 1% | 9% | 19µM* | ? | -4%[1.84 µM]
N#C/C(=C\c1ccccc1)c1nc2ncccc2[nH]1 | 2% | -3% | 13µM* | 4% | 5%
CCCCC(=O)Nc1ccccc1C(=O)OCC(=O)c1ccc2c(c1)OCCO2 | -9% | 29% | 1.2µM* | 4% | ?
O=C(CC1(CC(=O)N2CCOCC2)CCCC1)Nc1ccccc1 | . | 1% | 9% | 2% | 0%
C=CCn1c(=O)c2ccccc2n2c(SCC(=O)O)nnc12 | . | 3% | 0% | 0% | 0%
SMILES | SMN2 splice enh | NPC1 promoter act | FLuc counter | ELG1 genotox | Rab9 prom act
O=C(/C=C/c1cccs1)Nc1ccc([N+](=O)[O-])cc1 | ? | 23% | ? | 11% | ?
CCOc1ccc2nc(N3CCCC(C(=O)NCC4CCCO4)C3)sc2c1 (centres undefined) | . | ? | 4.8µM* | 13% | ?
CCOc1ccc(N2CC(C(=O)Nc3ccccc3N3CCOCC3)CC2=O)cc1 (centres undefined) | -19% | -3% | 3% | -3% | -1%
Nc1c(-c2ccc(Cl)cc2)cnn1-c1cc(C(F)(F)F)cc(C(F)(F)F)c1 | . | 1% | -2% | 4% | -2%
Cc1ccc(CN2CC(C(=O)Nc3cc(C)ccn3)CC2=O)cc1 (centres undefined) | . | 0% | 12µM* | 16µM* | 0%
COc1ccccc1C(=O)NC(=O)COC(=O)Cn1cnc2c1c(=O)n(C)c(=O)n2C | . | 1% | -2% | 0% | -8%
Oc1nc(Nc2ccc(Cl)cc2Cl)sc1/C=C1\C=Nc2ccccc21 | 3.2µM* | 1% | -10% | -3% | -6%
Cc1nn(-c2ccccc2)c(Cl)c1/C=N/NC(=O)CNc1n[nH]c(=O)[nH]c1=O | -9% | 1% | ? | 2% | -1%
Cc1cccc(OCC(O)CN2CCOCC2)c1 (centres undefined) | . | 5% | -3% | -1% | 2%
O=C(CSc1nnc(SCc2ccccc2)s1)N/N=C/c1ccc(Cl)cc1Cl | 7% | 1% | 0% | 5% | -3%
CCCCNC(=O)c1ccc2c(c1)S(=O)(=O)c1ccccc1C2=O | . | -4% | 15µM* | 11% | -5%
CCOc1ccc(N(CC(=O)Nc2ccccc2CC)S(=O)(=O)c2c(C)noc2C)cc1 | -29% | . | -2% | . | .
Cc1ccc2oc(-c3ccc(C)c(NC(=O)c4ccc(-c5ccccc5[N+](=O)[O-])o4)c3)nc2c1 | -24% | . | 11µM* | . | .
CCc1ccc(NC(=S)NCc2ccccc2)cc1 | 11µM* | 27% | ? | 11% | ?
Cn1c(/C=C/c2ccc(Cl)cc2)nc2ccccc2c1=O | . | 4µM* | 3.8µM* | ? | 2.8µM*
CCc1nnc(NS(=O)(=O)c2ccc(N/C=C\C(=O)c3ccc4ccccc4c3)cc2)s1 | -5% | 1% | ? | 6% | -8%
O=C(O)c1cc(-c2ccc3cc4c(cc3c2)OCO4)nc2ccccc12 | 3.5µM* | . | . | . | .
Cc1cc(=O)[nH]c(S/C=C/c2ccccc2)n1 | 11µM* | 3.5µM* | 5.4µM* | 21µM* | ?
Cn1c(=O)oc2cc(S(=O)(=O)CCC(=O)NCc3ccc(Cl)cc3)ccc21 | . | . | -2% | . | .
CC(=O)Nc1ccc(/C(C)=N/Nc2nc(Nc3ccccc3)nc(N3CCOCC3)n2)cc1 | . | -1% | 17µM* | -2% | -3%
Cc1noc(C)c1COc1cccc(C(=O)Nc2ccc(OCc3ccccc3)cc2)c1 | -8% | 0% | 8.5µM* | -10% | -1%
Cc1ccc(CNCc2cc(Cl)ccc2O)cc1 | . | -4% | -14% | 3% | -2%
NC(=O)COc1ccc(NC(=O)CC23CC4CC(CC(C4)C2)C3)cc1 | . | -4% | 2% | 10% | 3%
CC(=O)Nc1cccc(C(=O)/C=C/c2cccs2)c1 | 8% | 23% | 13µM* | 0% | ?
CO/N=C/c1ccc(N2CCCC2)c([N+](=O)[O-])c1 | -28% | 9% | 17µM* | -1% | 20%
Cc1ccc(C2=N/C(=C\N3CCCCC3)C(=O)O2)cc1 | ? | 2.2µM* | 5.4µM* | 4.1µM* | 1.1µM*
COCC(=O)N1CCC(Oc2ccc(C(=O)N3CCCCCC3)cc2)CC1 | . | -3% | -1% | -3% | 5%
Fc1ccc(OCc2nc(-c3cccs3)no2)cc1 | ? | 3.2µM* | 11µM* | ? | 2.5µM*
CCc1ccc(-c2nc(SCC(=O)NC3CCS(=O)(=O)C3)n[nH]2)cc1 (centres undefined) | . | 20% | 5.4µM* | ? | 19%
CCCCOc1ccc(C(=O)N2CCC(c3nc4ccccc4o3)CC2)cc1 | . | . | -4% | . | .
